In all, about 5,800 sequences were measured (“enrichment r”: median about 0.68, highest 2% from about 11 on). Only a sample is shown.
T1: UNK ZnF1-6 (called full-length) (human, UniProt Q9C0B0 30-357)
T1 sequence: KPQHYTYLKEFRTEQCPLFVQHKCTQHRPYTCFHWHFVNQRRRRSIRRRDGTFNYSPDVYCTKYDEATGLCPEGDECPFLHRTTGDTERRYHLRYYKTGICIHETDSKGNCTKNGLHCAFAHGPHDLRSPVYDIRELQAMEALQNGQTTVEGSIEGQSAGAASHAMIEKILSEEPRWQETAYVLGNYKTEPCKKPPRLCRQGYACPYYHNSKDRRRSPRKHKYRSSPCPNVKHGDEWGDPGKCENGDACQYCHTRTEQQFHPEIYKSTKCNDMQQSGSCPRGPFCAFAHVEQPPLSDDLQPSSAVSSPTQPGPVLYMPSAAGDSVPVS

B1: chr22:31279490:31279591:+|3pUTR|ENSG00000182541|msi1|FALSE|unique (ssRNA)
RNA: GGGAGUUCUACAGUCCGACGAUCAGCAGCUUGGGCUGGGAAGAGGUGGUGGCAGAGUCUCAAAGCUGAGAUGCUGAGAGAGAUAGCUCCCUGAGCUGGGCCAUCUGACUUCUACCUCCCAUGUUUGCUCUCCCAACUCAUUAGCAACAGAGGAUUGAGCAUCA
B2: chr1:193029531:193029688:-|CDS|ENSG00000116750|unk|total|mutant (ssRNA)
RNA: GGGAGUUCUACAGUCCGACGAUCUUGAUAUCUUCACUUUUAUAUUUUACCGGUAAUUAAUAAUGCUUGUGCUACUCAAGCCACCGUGAGUGUGUUACUGAACUGUACCCACCAGGAUGUCCAUUCCGGCGAGACAUUAUCAGACAACAGAGGAUUGAGCAUCA
B3: ENSG00000099250:stop:overlap|stop_codon|ENSG00000099250|stop_codon|NA|stop_codon (ssRNA)
RNA: GGGAGUUCUACAGUCCGACGAUCCAAUUCACGGAGAAAUGUGGUCAUCUGGAAAAGGAGUCUGCUCCCUGGAUGCGAAUCUGUAGCCUGGAUUCUGGAAGGCGAUGCUGAUUUAGGAGGUGGAGUGAAUGGAGAAUUGAAAAGCAACAGAGGAUUGAGCAUCA
B4: chr12:10081268:10081413:-|three_prime_utr|ENSG00000150048|control|control|control (ssRNA)
RNA: GGGAGUUCUACAGUCCGACGAUCUCAGUACUACCAGCUCUCCAAUACUGGUCAAGACACCAUUUCUCAAAUGGAAGAAAGAUUAGGAAAUACGUCCCAAGAGUUGCAAUCUCUUCAAGUCCAGAAUAUAAAGCUUGCAGGAAGCAACAGAGGAUUGAGCAUCA
B5: chr15:63774837:63774950:-|CDS|ENSG00000103657|unk|total|mutant (ssRNA)
RNA: GGGAGUUCUACAGUCCGACGAUCGUAACAACAUUUCUUAAAGGAGUCACUAUUCCUAAUUCUGGGGCAGACACUUCCGGUCGCCGAUCCGCUUCUGAGUUGCUGCUUGGUUUGGCAGCUCAACGAGGCUCAUUGCGAUAUCUUCAACAGAGGAUUGAGCAUCA
B6: ENSG00000086827:stop:overlap|stop_codon|ENSG00000086827|stop_codon|NA|stop_codon (ssRNA)
RNA: GGGAGUUCUACAGUCCGACGAUCUAAUUCGUGCCUUGUUUCAGAACACAGAAAGAAGAGCAGCUGCCCUUGCUAAAAUUAAAUAGCUCCAUCUUCUUAAGAAAGCUAUGUCUUGAAUAUGUGGAUUCUUCCCUUGGCAUAAUUCAACAGAGGAUUGAGCAUCA
B7: chr10:27397735:27399240:-|CDS|ENSG00000182077|control|control|control (ssRNA)
RNA: GGGAGUUCUACAGUCCGACGAUCUCUUCUAGGCUACCCAGUGUUACAAAGUGCAAUUUCAACAAUAAUAGGGGUGUGUGUUUUAGCUGCAGCGAAAGCAUACAUCUUCAGAACAUUUUUUAAGAUUAUGUUUCUUGUUAUGAUCAACAGAGGAUUGAGCAUCA
B8: ENSG00000124766:be:win_3751|3pUTR|ENSG00000124766|bound_else_gene|NA|bound_elsewhere_windowed (ssRNA)
RNA: GGGAGUUCUACAGUCCGACGAUCUUGUACAUUUAAGUCUGUAUUAUAAUAAGCAAAAAGAUUGUGUGUAUGUAUGUUUAAUAUAACAUGACAGGCACUAGGACGUCUGCCUUUUUAAGGCAGUUCCGUUAAGGGUUUUUGUUUCAACAGAGGAUUGAGCAUCA
B9: chr13:45957189:45957298:-|CDS|ENSG00000123200|unk|total|mutant (ssRNA)
RNA: GGGAGUUCUACAGUCCGACGAUCUGUUUUUGUUUUCUUCAAACCGGGCACCAUAAAACAAGCUUACACGAGUGCUCCAAUGGCCGACAAUGAAUUACUUCGAUUGAGUCUUCGGUUAUUUAAGCGGAAGACUACUUGCCAUGCCAACAGAGGAUUGAGCAUCA
B10: chrX:130230552:130230660:-|CDS|ENSG00000056277|unk|total|mutant (ssRNA)
RNA: GGGAGUUCUACAGUCCGACGAUCAUCAGAACGUCCAUGUGAUGAAGACAAGACUGAUUCAGAGACAGGAAAGUUGAUCAUGUCCGUCAAUGAGUUUUAUUAUGGAAGGCAUGAAGGAGUCACUGAGAAAGAGCCAAAGACUUACAACAGAGGAUUGAGCAUCA
B11: ENSG00000107863:be:win_2551|CDS|ENSG00000107863|bound_else_gene|NA|bound_elsewhere_windowed (ssRNA)
RNA: GGGAGUUCUACAGUCCGACGAUCUUAAUUCGCCGUCAGCUCUCACAUGACCACGAAUCUGUUGGCCCUCCUAGCCUGGAUGCUCAGCCCAACUCAAAGACAGAAAGAUCAAAAUCAUAUGAUGAGGGUCUGGAUGAUUACAGACAACAGAGGAUUGAGCAUCA
B12: chr20:57651677:57651767:-|3pUTR|ENSG00000124225|msi1_unk|FALSE|overlapping (ssRNA)
RNA: GGGAGUUCUACAGUCCGACGAUCGUUGAGCUGUGUCUUGAAGGCAAAAGAAAAAAAAUUUCUACAGUAGUCUUUCUUGUUUCUAGUUGAGCUGCGUGCGUGAAUGCUUAUUUUCUUUUGUUUAUGAUAAUUUCACUUAACUUUCAACAGAGGAUUGAGCAUCA
B13: ENSG00000124766:be:win_3701|3pUTR|ENSG00000124766|bound_else_gene|NA|bound_elsewhere_windowed (ssRNA)
RNA: GGGAGUUCUACAGUCCGACGAUCUCAGGUUUAUAGCUGUUGUGUUUAAAAAUUGAAAAAAGUGGAAAACAUCUUUGUACAUUUAAGUCUGUAUUAUAAUAAGCAAAAAGAUUGUGUGUAUGUAUGUUUAAUAUAACAUGACAGCAACAGAGGAUUGAGCAUCA
B14: chr4:1716041:1716142:-|3pUTR|ENSG00000168936|msi1|total|mutant (ssRNA)
RNA: GGGAGUUCUACAGUCCGACGAUCAGGCUUCCCCGAGCGCUCAGCAGGUGAAGGCAGCAGGGGCCAUGGCCGGGAGCCAGGCCCCGCUUUGAACUGAGUUUCAAGGGCUGCCAAAGAGGGGCAGUGGGUUGGGGUUGUUUUUACCAACAGAGGAUUGAGCAUCA
B15: chr6:158785413:158785514:-|CDS|ENSG00000092820|msi1|FALSE|unique (ssRNA)
RNA: GGGAGUUCUACAGUCCGACGAUCGAGCUCAUCCAGGACAUCACCCAGAAACUUUUCUUCCUCCAAGUGAAGGAAGGAAUCCUUAGCGAUGAGAUCUACUGCCCCCCUGAGACUGCCGUGCUCUUGGGGUCCUACGCUGUGCAGCAACAGAGGAUUGAGCAUCA
B16: chr10:113876644:113876745:+|CDS|ENSG00000196865|msi1|total|mutant (ssRNA)
RNA: GGGAGUUCUACAGUCCGACGAUCGGUUAAUGAUGCAGAUGCCAGCCUUUGGCAAGAACCCGAAGUUUCCUGCUGGCCAACUCCCGUCAUACUUGGACCUCGUGGAAACAUGUUGUUUUCUUUGAUUGGAGAGGGACACAAAGACAACAGAGGAUUGAGCAUCA
B17: chr1:212686416:212686790:-|three_prime_utr|ENSG00000123685|control|control|control (ssRNA)
RNA: GGGAGUUCUACAGUCCGACGAUCUUGUGCAGAUCCAGCAUGGAGGCCACCCUCAGGAGUGACUUCUCAUCCACCCUGGCAGCUAGUAGGUUCUGCUGUUAUGCAGAGCCAUUUCCUCUAGAAUUUGGAUAAUAAAGAUGCUUACAACAGAGGAUUGAGCAUCA
B18: ENSG00000184117:stop:overlap|stop_codon|ENSG00000184117|stop_codon|NA|stop_codon (ssRNA)
RNA: GGGAGUUCUACAGUCCGACGAUCUGGGCAACUGGAACACGUGGUAUGGGGAGCAGGACCAGGCAGGUCAUUCCUGGUUUUGGUAGAUUUCUAUCCAUACAGUACUUUUGCCAUUUCCUUUGGGAAAAAGACCUUUAAACCAUACAACAGAGGAUUGAGCAUCA
B19: chr20:32237940:32238012:+|3pUTR|ENSG00000101346|msi1_unk|total|mutant (ssRNA)
RNA: GGGAGUUCUACAGUCCGACGAUCUUUCAAAGAUACAAAUAUUUACACCGUUUUAAUCAUGUAAUAUAUACAAUUUAAUGUCCCCGUGUUUUACUUAACCGUGUAUCAUGUUUUCCCUGUUGGUAUGCCGCCUGGAUAAAUGCUCAACAGAGGAUUGAGCAUCA
B20: chr4:152882748:152882856:+|CDS|ENSG00000164144|unk|FALSE|unique (ssRNA)
RNA: GGGAGUUCUACAGUCCGACGAUCCAGAAACUGCUGGCUAAAAAUGGAGAGACUCUUCUUGGGGCCAUUAAUUUUUUCAUUGCUAGUGUGAACACUUUGGUGAAUAAAACCAUUGAAGAUACAUUAAUGACUGUGAAACAGUAUCAACAGAGGAUUGAGCAUCA
B21: chrX:13662881:13662996:+|CDS|ENSG00000176896|unk|total|mutant (ssRNA)
RNA: GGGAGUUCUACAGUCCGACGAUCUCGAAUUCUCUGUCUUCCCAAGACGUUGCAAAACUCAGUGAAAUGAUUGUGCCUGAAAACCGAGCCAUUCAAUUGAAACCUAAGGAAGAGCAUUUUGGGGAUGGUGACCCUGAAUCCACUCAACAGAGGAUUGAGCAUCA
B22: chr10:116672031:116672132:-|3pUTR|ENSG00000165868|msi1|total|mutant (ssRNA)
RNA: GGGAGUUCUACAGUCCGACGAUCCCUUUCCUGCCUUGCAUUAAUGCUAUCUCCCUGUGUACUGUUUCUCUUAAAUGAGCAGACCGAAAUCUGCAGUGUUGGCAGACCGGUGAUGGAGAGGAUGAUAAUUUUAUCUUCUGGCCACAACAGAGGAUUGAGCAUCA

Biological target: T1, UNK ZnF1-6 (called full-length)
Assay: nsRBNS (natural sequence RNA bind-n-seq); RBNS binding buffer (assumed for nsRBNS): 25 mM Tris pH 7.5, 150 mM KCl, 3 mM MgCl2, 0.01% Triton X-100, 500 ug/ml BSA, 20 U/ml SUPERase-In, 4 C; UNK is unkempt and MSI1 is Musashi-1; names of the RNAs are library labels; protein concentration not given here; high values mean tight binding

| Binder | binding signal [enrichment R] |
| --- | --- |
| B1 | 0.852 |
| B2 | 0.805 |
| B3 | 0.76 |
| B4 | 0.413 |
| B5 | 0.574 |
| B6 | 1.49 |
| B7 | 0.38 |
| B8 | 0.359 |
| B9 | 0.325 |
| B10 | 0.608 |
| B11 | 0.436 |
| B12 | 1.22 |
| B13 | 0.65 |
| B14 | 0.696 |
| B15 | 0.521 |
| B16 | 0.577 |
| B17 | 0.63 |
| B18 | 0.898 |
| B19 | 0.548 |
| B20 | 0.365 |
| B21 | 0.441 |
| B22 | 0.548 |

Source: paper PMC12136788
